Measurements from ChEMBL document CHEMBL3988442, “University of Dundee, Small-Polar-MMV Screening Library” (2021).
Hit rate of the full screen: of about 48,000 compounds, about 13,000 (27%) showed an effect of 50% or more. This is one part of the list.

System: Wolbachia pipientis
Test: Anti-Wolbachia Cell-Based Screen
Format: functional
Design: scale not given: in the data most compounds retested in dose-response had high values
Details: 5 µM

SMILES | Percent Effect [%]
CC(=O)N1CC(=O)N(c2ccccc2)CC12CCN(Cc1nccs1)C2.O=C(O)C(F)(F)F (stereo not drawn) | -14.31
O=C(O)c1cc2c(nc1O)CC(c1cccc(Cl)c1)CC2=O (stereo not drawn) | 8.981
CN(C)CCOCc1cncc2c1CCN(C1CCOCC1)C2.O=C(O)C(F)(F)F.O=C(O)C(F)(F)F.O=C(O)C(F)(F)F | 96.48
CN(C)Cc1cc(C2CCCN(S(=O)(=O)c3cccc(Cl)c3)C2)nn1C (stereo not drawn) | 157.3
N#CC1(NC(=O)c2ccn(-c3ccccc3Cl)n2)CCSC1 (stereo not drawn) | -6.951
CS(=O)(=O)c1ccc(CNC(=O)NCc2cc[nH]n2)cc1 | 1.077
Cc1ccc(CN2CCN(c3ncnc4[nH]cnc34)CC2CCO)cc1 (stereo not drawn) | -6.275
COc1ccc2c(c1)C(=O)N(C)C1(CCN(C(=O)OC(C)(C)C)CC1)N2 | -17.46
Cc1ccc2cccc(S(=O)(=O)N(C)CC3CCN(C)C3)c2n1 (stereo not drawn) | 116.7
COCCNc1nc2c(c(NCCc3cccs3)n1)CCNCC2 | 23.06
Cc1ccc(NC(=O)Cc2cnc3n(C)c(=O)[nH]c(=O)n23)cc1 | 128
O=C(O)C(F)(F)F.O=C1[C@H]2CN(c3ncccn3)C[C@H]2CN1Cc1ccncc1 | 3.817
COc1cc2cc(C(=O)NC(C)C(=O)O)n(C)c2c(OC)c1OC (stereo not drawn) | 0.3251
COc1cccc2ccc(CN3CCN(c4ncccn4)CC3)nc12 | -3.273
O=C(C[C@@H]1COC[C@H]2CN(Cc3ccsc3)C[C@@H]12)N1CCCC1 | -43.11
c1coc(-c2nc(CNC3CCC4(CCNCC4)CC3)no2)c1 | 99.09
COc1ccc(C2(C(=O)N3C[C@@H](C(=O)O)[C@H](C(C)C)C3)CC2)cc1 | 6.312
COc1cccc(Cl)c1C(C(=O)O)N1CCC(O)(c2cccnc2)CC1 (stereo not drawn) | 0.4267
COCCN(Cc1sccc1C)c1nc(C)nc2sccc12 | -3.328
Cc1nc(C2CCCN2CC(=O)Nc2c(C)nn(C)c2C)no1 (stereo not drawn) | -17.15
O=C(O)c1ccc2[nH]cc(CN3CCOCC3)c2c1 | -9.058
COc1ccc(CN2CCC(c3nnc(-c4scnc4C)o3)CC2)cc1 | 115.7
CN(C)C(=O)N1C[C@H]2CCC[C@@]2(COc2ccccn2)C1.O=C(O)C(F)(F)F | -14.43
O=C(Cc1ccc(F)cc1)NCCNCC1CNc2ccnn2C1 (stereo not drawn) | -7.839
C[C@]1(O)CN(Cc2cccc(C(=O)O)c2)CC[C@@H]1Oc1cccc(F)c1 | 113.2

SMILES | Percent Effect [%]
Cc1n[nH]cc1CNCC1(c2cccc(F)c2)CCOCC1.Cl | 8.493
N#Cc1ccc(N2CCCC3(CCN(c4cncnc4)C3=O)C2)nc1.O=C(O)C(F)(F)F (stereo not drawn) | 104
O=C(NCCC1Cc2ccccc2C1)N1CCCC(O)C1 (stereo not drawn) | -12.54
CC(C1CCN(Cc2c(Cl)ccc(O)c2Cl)CC1)N1CCN(C)CC1 (stereo not drawn) | 2.442
CCc1nc(C)cn1C(=O)Nc1ccccc1 | 107.6
CCS(=O)(=O)c1ncc(CN2CCSCC2)n1CCc1ccccc1 | 0.5583
OCCNC1CSCCc2ccccc21 (stereo not drawn) | -7.147
CCc1nc(CNCC2CCCN2c2cc(NC)ncn2)cs1 (stereo not drawn) | 9.196
CNC(=O)[C@@]12CCO[C@@H]1CCN(Cc1ccc3c(c1)OCO3)C2.O=C(O)C(F)(F)F | 92.17
CC(C)Oc1cccc(CNC(=O)NC(C)(C(=O)O)c2ccco2)c1 (stereo not drawn) | 1.863
O=C(c1ccncc1)N1CCCC1C1CCN(Cc2ccccc2)CC1 (stereo not drawn) | -37.72
Cc1cccnc1N1CCC(c2nccn2Cc2cscn2)CC1 | -9.317
O=C(Nc1ccccc1)N1CCC2(CC(=O)N(c3ccsc3)C2)C1 (stereo not drawn) | 106
CC(C)C(=O)NCCc1cc2nc(-c3ccncc3)ccn2n1 | 130.4
Cc1cnn(C2CCCN(C(=O)c3ccc(N(C)C)nn3)C2)c1 (stereo not drawn) | -2.152
O=C(NCc1ccccc1F)NC1CCCN(c2ncccn2)C1 (stereo not drawn) | 7.135
COCC(=O)NCc1cc(=O)n2c(n1)CN(Cc1nccs1)CCC2 | 109.1
C=C(C)COc1ccccc1NC(=O)NC1CCOCC1 | -8.907
Cc1c(C(=O)N2CCC3(CCCN(CC4CC4)C3=O)C2)ccn1C (stereo not drawn) | -5.125
CCCS(=O)(=O)N1Cc2nccn2CC(CN(C)C)C1.O=C(O)C(F)(F)F (stereo not drawn) | -8.912
CN(C)Cc1ccnc(NS(=O)(=O)CCc2ccccc2)c1 | -12.88
Cc1nn(-c2ccccc2)cc1C(=O)N1CCCC(n2cccn2)C1 (stereo not drawn) | 7.584
Cc1cc(-c2cccc3c2CCNC3)cnc1-n1cnnc1 | 3.521
COc1ccc(S(=O)(=O)NCC(O)c2sccc2C)cc1C (stereo not drawn) | 4.303
O=C(NCCc1ccn(-c2ccccc2)n1)N1CCCC(O)C1 (stereo not drawn) | 108.2

SMILES | Percent Effect [%]
Cc1cccc(Oc2ccccc2CNC(=O)C2CCNC(=O)C2)c1 (stereo not drawn) | 104.5
COCC1c2nnn(CC3CC3)c2CCN1C(=O)CS(C)(=O)=O (stereo not drawn) | -0.612
O=C(CCc1cc(Cl)no1)N1CCN(CCn2cncn2)CC1 | -9.479
COc1ccccc1C(=O)N1Cc2cc(C)ccc2OCC1CN(C)C.Cl (stereo not drawn) | -11.9
CC(=O)Nc1nc(C(=O)N2CCCC(n3ccnc3)C2)cs1 (stereo not drawn) | -0.04658
CC(C)(C)n1nc(C2CC2)cc1C(=O)NCC1(C(N)=O)CCOCC1 | 3.596
COCCOc1ccc(NC(=O)N(C(C)C)C2CC2)cn1 | -14.55
COC(=O)[C@@H]1Cc2ncn(C)c2CN1S(=O)(=O)c1ccc(C)cc1 | -10.72
CC(C)CN(Cc1ccc(O)c(C(=O)O)c1)Cc1cnn(C)c1 | -4.31
COCCCOC1CN(C(=O)c2[nH]nc3c2CCCC3)C1 | -6.811
CCC1CN(CCNS(C)(=O)=O)c2ccccc2O1 (stereo not drawn) | -11.22
FC(F)Sc1ccc(NCc2nnc(C3CC3)o2)cc1 | -0.3922
COC1CCCN(C(=O)c2sc(CC(C)C)nc2C)C1 (stereo not drawn) | -1.564
Cn1nnc2c1CCN(Cc1ccccn1)C2COCc1ccccc1.O=C(O)C(F)(F)F.O=C(O)C(F)(F)F (stereo not drawn) | -46.38
O=C(c1ccc2c(c1)OCO2)N1CCN2C(=O)NC[C@H]2C1 | 6.694
Cc1cc(C(=O)N(C)C(C)CC(C)C)on1 (stereo not drawn) | -13.06
CNC(=O)C1CCN(C(=O)NCc2ccc(-c3ccn[nH]3)cc2)CC1 | 139.8
CN1CCN(C(=O)c2nc3c(s2)CCCN3C(=O)C2CC2)CC1.O=C(O)C(F)(F)F | -2.349
O=C(O)C(F)(F)F.O=C(O)C(F)(F)F.c1csc(CN2CC3(CCN(Cc4ccsc4)C3)C2)n1 | -7.051
O=C(c1cnc(O)cc1O)N1CCCC(CCc2ccccc2F)C1 (stereo not drawn) | 119.6
COC(=O)CC1c2cccnc2C(=O)N1Cc1ccccc1 (stereo not drawn) | 107.1
CCCN1CCN(Cc2cccc(OC(C)C)c2)[C@H]2CS(=O)(=O)C[C@H]21 | -22.43
COc1cccc(N2CCN(Cc3ccc4[nH]ccc4c3)CC2=O)c1 | 81.94
CCc1ccc(S(=O)(=O)Nc2cnc(N3CCOCC3)nc2)cc1 | 1.019
O=C(O)C(F)(F)F.c1ccc(C[C@H]2CN(Cc3nccs3)CC[C@@H]2OCC2CC2)cc1 | -18.04

SMILES | Percent Effect [%]
CC(=O)N1CCC(c2cc3c(ncn3C)c(-c3cnn(C)c3)n2)CC1 | -10.45
CCNC(=O)c1ccoc1CN1c2ccccc2CC1C (stereo not drawn) | -6.269
Cc1nnc2sc(-c3cc(C(C)C)n[nH]3)nn12 | -19.82
C[S+]([O-])c1nncn1CC(=O)c1cccc(Br)c1 (stereo not drawn) | -3.709
O=C(O)C(F)(F)F.O=C(O)C(F)(F)F.O=C1CC[C@]2(CC[C@@H](NC3CCOC3)CC2)N1Cc1ccncc1 (stereo partly drawn) | -47.26
O=C(N[C@@H]1CN(Cc2ccoc2)C[C@@H]2CCCO[C@@H]21)C1CCC1 | 85.36
O=C(N[C@@H]1CN(Cc2ccc3c(c2)OCO3)[C@@H]2CCCO[C@@H]21)C1CC1 | -19.8
Cc1cc(C(=O)Nc2cc(C3CC3)n[nH]2)c2c(C)nn(C)c2n1 | 94.33
Cc1cnc(CN2CCC(N(C)Cc3nnc(C)n3C)C2)cn1 (stereo not drawn) | 0.1518
CN(CCC#N)C(=O)CN1CCCC1c1cccs1 (stereo not drawn) | -24.43
C[C@@H]1CN(C(=O)CCCN2CCOCC2)CC[C@@]1(O)C1CCC1 | -2.629
Cc1ccc(N2CCC3(CC2)CCN(C2CCOCC2)CC3)nn1.O=C(O)C(F)(F)F | -17.16
Cc1nn(C)c(N2CCOCC2)c1CNC(C)c1ccco1 (stereo not drawn) | -14.65
O=c1oc(-c2cccs2)nn1CC(O)c1ccccc1 (stereo not drawn) | 2.258
COCc1nc2cc3c(cc2c(=O)o1)OCCCO3 | -7.292
COCCOc1ncccc1NCc1nc2ccccc2n1C | 92.25
CSc1ccc(NCc2csc(C)n2)cc1F | 74.08
N#Cc1cccnc1N1CCCN(C(=O)CCn2cccn2)CC1 | 107
Cc1ccc(S(=O)(=O)NC(=O)COc2ccc(CC#N)cc2)s1 | -2.544
COc1ccc(F)cc1C(C)NC(=O)Nc1nnc(C)s1 (stereo not drawn) | -6.536
O=C(COc1ccc2c(c1)CCCC2=O)NCc1ccco1 | 5.581
O=C(CNC(=O)Nc1cccc(Cl)c1SC(F)F)NC1CC1 | -13.14
CN(C)CC1CSCCCN1C(=O)c1ccc(C(C)(C)C)cc1 (stereo not drawn) | 10.83
